{"source": "paper PMC7819943", "about": "“Rice protein-binding microarrays: a tool to detect cis-acting elements near promoter regions in rice”", "note": "In all, about 39,000 sequences were measured (“fluorescence intensity (a.u.)”: median about 4,300, highest 2% from about 39,000 on). The entries come from a sample that favours the highest values as a whole."}
{"target": "T1, OsSMF1 (Oryza sativa, UniProt Q6ZLB0 1-436)", "T1 sequence": "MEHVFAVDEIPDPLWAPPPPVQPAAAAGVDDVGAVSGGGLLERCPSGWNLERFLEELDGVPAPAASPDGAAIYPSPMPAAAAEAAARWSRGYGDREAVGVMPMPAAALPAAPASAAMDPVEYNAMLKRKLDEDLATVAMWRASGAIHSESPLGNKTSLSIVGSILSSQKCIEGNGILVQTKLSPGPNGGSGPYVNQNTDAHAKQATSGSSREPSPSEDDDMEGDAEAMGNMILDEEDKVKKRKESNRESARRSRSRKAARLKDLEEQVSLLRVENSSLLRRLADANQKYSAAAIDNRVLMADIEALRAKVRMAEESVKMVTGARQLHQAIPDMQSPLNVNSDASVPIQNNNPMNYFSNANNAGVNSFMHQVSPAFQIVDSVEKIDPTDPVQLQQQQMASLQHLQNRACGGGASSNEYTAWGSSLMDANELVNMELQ", "assay": "protein-binding microarray (RPBM); PBS, 2% BSA, 51.3 ng/ul salmon testes DNA, 50 uM zinc acetate, 200 nM TF, 25 C, 1 h; high values mean tight binding", "conditions": "protein: recombinant; tags: N-terminal polyhistidine and DsRed monomer fusion (pET32a); chain copies: 2; label: CyDye5-dUTP incorporated in the synthesized complementary strand; 3' TTTTT single-stranded linker to array surface; dsDNA, one strand shown", "method_in_brief": "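For the binding signal, per-feature fluorescence intensity was read in arbitrary units on an Axon 4000B scanner. Before scanning, a 2% BSA-blocked custom Agilent array made double-stranded with Cy5-dUTP was washed after 1 h at 25 °C with 200 nM protein and 50 µM zinc acetate. The proteins were Ni–NTA-purified transcription factors with N-terminal polyhistidine and DsRed fusions, expressed in E. coli BL21-CodonPlus.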"}
{"sequence": "TACTTTAAATGTGTGTCCGTATATCCGATGTGACACGCCACGGAGTCACCTAGTGCAG", "binding signal": "3870 fluorescence intensity (a.u.)"}
{"sequence": "TGTGTCATGGCTGATGTCAGCTCAGCATATATATATTCAGCGGAGTCACCTAGTGCAG", "binding signal": "14900 fluorescence intensity (a.u.)"}
{"sequence": "CACATCGAACGGTCCAAGAACAACCACATCACCAATGTGCCGGAGTCACCTAGTGCAG", "binding signal": "3710 fluorescence intensity (a.u.)"}
{"sequence": "TTTGTGCGTGTTACGAGTGACTTGCGTTTATATCCTGCTTCGGAGTCACCTAGTGCAG", "binding signal": "6490 fluorescence intensity (a.u.)"}
{"sequence": "CGAAGACTAAGTCAACACCACCACGTAGTCGCCACATCAGCGGAGTCACCTAGTGCAG", "binding signal": "8880 fluorescence intensity (a.u.)"}
{"sequence": "TTCTTTCGTTAGTTCACCAAAGATGGGCATTTTACTAAGACGGAGTCACCTAGTGCAG", "binding signal": "65000 fluorescence intensity (a.u.)"}
{"sequence": "CGAACGAGAATTCATGGAATCCAAGAAAAGAGACACGTGTCGGAGTCACCTAGTGCAG", "binding signal": "5610 fluorescence intensity (a.u.)"}
{"sequence": "CATATGCCATCTAATCATCCTTGTCTGATGTCATTTATTCCGGAGTCACCTAGTGCAG", "binding signal": "5870 fluorescence intensity (a.u.)"}
{"sequence": "AATAAGTAAGGTGGTTTTAAAATTTGGGGAGAGCTAACAGCGGAGTCACCTAGTGCAG", "binding signal": "39100 fluorescence intensity (a.u.)"}
{"sequence": "TGTTAAATTCGTCTCGCAAAATAGCCTAAGGGTTATAGAACGGAGTCACCTAGTGCAG", "binding signal": "40500 fluorescence intensity (a.u.)"}
{"sequence": "CTCCTCCCATGCGCCGCCACGTAGGATCGCGCGATCAGATCGGAGTCACCTAGTGCAG", "binding signal": "10300 fluorescence intensity (a.u.)"}
{"sequence": "CCTCCACCCTCACCGGCGCCACGCCGACGCCTCCGCCCTCCGGAGTCACCTAGTGCAG", "binding signal": "5600 fluorescence intensity (a.u.)"}
{"sequence": "CCGGATGACATGATGACACCGCTACCCATTAAGTTTCGTCCGGAGTCACCTAGTGCAG", "binding signal": "4050 fluorescence intensity (a.u.)"}
{"sequence": "GCGCCCTCCTCCTGCCACGTCGGTTCGCGTGCGCCACGGTCGGAGTCACCTAGTGCAG", "binding signal": "19500 fluorescence intensity (a.u.)"}
{"sequence": "TGTAGTGTTACAGTATGCCACGTCATCATGCTACGCTATTCGGAGTCACCTAGTGCAG", "binding signal": "43900 fluorescence intensity (a.u.)"}
{"sequence": "TTAGGACCATAATATCTAATGTTACATGCCACGTACCAAACGGAGTCACCTAGTGCAG", "binding signal": "7280 fluorescence intensity (a.u.)"}
{"sequence": "TTCTGATTAGGCTGCCACATTGGCGGCACGTGTGATAGCTCGGAGTCACCTAGTGCAG", "binding signal": "45900 fluorescence intensity (a.u.)"}
{"sequence": "GCTGAGATATAGTTGCCACGTAAGCGCCACGTCAATGCTACGGAGTCACCTAGTGCAG", "binding signal": "33000 fluorescence intensity (a.u.)"}
{"sequence": "GCCATCTGACAACCAGTAAATGTACTGTCCACCGGGCCAACGGAGTCACCTAGTGCAG", "binding signal": "6470 fluorescence intensity (a.u.)"}
{"sequence": "CACCACACGAAGCAGCCACGAACGCAACGCGGGTGCGTCGCGGAGTCACCTAGTGCAG", "binding signal": "3140 fluorescence intensity (a.u.)"}
{"sequence": "GCTTTACGTCTTGTGTGGAAGAAAGCGGAAAACTATCCAGCGGAGTCACCTAGTGCAG", "binding signal": "3540 fluorescence intensity (a.u.)"}
{"sequence": "TCCCCTTCTTCACCGATGCGGCGATGCGCGCGCCTTCTTCCGGAGTCACCTAGTGCAG", "binding signal": "27500 fluorescence intensity (a.u.)"}
{"sequence": "CTGCGTTACTTCGACATTGCCCGACGTGTTGACTGTGTTGCGGAGTCACCTAGTGCAG", "binding signal": "4070 fluorescence intensity (a.u.)"}
{"sequence": "CTATTGTATGAATTGGCTATAGATGATTTGGAGGCAGTAGCGGAGTCACCTAGTGCAG", "binding signal": "3800 fluorescence intensity (a.u.)"}
{"sequence": "ATTTTCATGCTTAGATGTAGTAACTACACCAACATTACATCGGAGTCACCTAGTGCAG", "binding signal": "3310 fluorescence intensity (a.u.)"}
{"sequence": "TACTAGTGTGGACATGTTCCCCTTTTCAGGAAGATGGCAGCGGAGTCACCTAGTGCAG", "binding signal": "40300 fluorescence intensity (a.u.)"}
{"sequence": "AGATTTGTGCTCTGACCCACTTCACTCACTTAGTCTCTAGCGGAGTCACCTAGTGCAG", "binding signal": "3630 fluorescence intensity (a.u.)"}
{"sequence": "CAAGATGGGTCGGGTTGGGTGGGGTTACTCGCACTAGCACCGGAGTCACCTAGTGCAG", "binding signal": "3160 fluorescence intensity (a.u.)"}
{"sequence": "AGAGGGCGTGTACTCGTGACATCGTGTGTGTGCGTGTGCGCGGAGTCACCTAGTGCAG", "binding signal": "6670 fluorescence intensity (a.u.)"}
{"sequence": "CGGACGTCCCACACGCTTGGTGTCACGACGAGAGGAACCTCGGAGTCACCTAGTGCAG", "binding signal": "3450 fluorescence intensity (a.u.)"}
{"sequence": "TTTAGCTCTCGTCGATGTGGTGTTTGTTGGGTTTTCCCTTCGGAGTCACCTAGTGCAG", "binding signal": "3670 fluorescence intensity (a.u.)"}
{"sequence": "TTTGCGAACGTAATTCCATTAATTAAACACACGTCTATATCGGAGTCACCTAGTGCAG", "binding signal": "3220 fluorescence intensity (a.u.)"}
{"sequence": "TTCCGGCATGCTCAACAATTGGTCCAGGTGTTTGTTCCAGCGGAGTCACCTAGTGCAG", "binding signal": "42200 fluorescence intensity (a.u.)"}
{"sequence": "GCATGCTCTTCTGATCTGTAATCTCAGGCTCTATTACTCTCGGAGTCACCTAGTGCAG", "binding signal": "3450 fluorescence intensity (a.u.)"}
{"sequence": "AGTGCTTTATTTTGCTGATTCATTGTTAAAATTGCCTCTACGGAGTCACCTAGTGCAG", "binding signal": "5500 fluorescence intensity (a.u.)"}
{"sequence": "TCACGAGCCGACACGTGTCTCCTGACGTGGTACCCTTTCCCGGAGTCACCTAGTGCAG", "binding signal": "21900 fluorescence intensity (a.u.)"}
{"sequence": "ATCACATCAAAACTTTTCTACACATATAAACTTCTAACTTCGGAGTCACCTAGTGCAG", "binding signal": "27400 fluorescence intensity (a.u.)"}
{"sequence": "AAGTAGGCGTAGTTAAATCAAATGAGTGCTGTGCTGTCCACGGAGTCACCTAGTGCAG", "binding signal": "3400 fluorescence intensity (a.u.)"}
{"sequence": "ATAAAAGAGAAGAGCAGCAGGCCAGCTGCAGGACGGACTTCGGAGTCACCTAGTGCAG", "binding signal": "3820 fluorescence intensity (a.u.)"}
{"sequence": "ACGGCTTCCTTACGTGGCACACGTAAGCCGTTGCTTGCTTCGGAGTCACCTAGTGCAG", "binding signal": "35100 fluorescence intensity (a.u.)"}
{"sequence": "CTAACCACGCCCGCCACGTACGCCGCCTCTGGGACCCCGACGGAGTCACCTAGTGCAG", "binding signal": "5440 fluorescence intensity (a.u.)"}
{"sequence": "ACTAAGCTGCCACGTGGATGCCACGTCAGCGAAAACCACCCGGAGTCACCTAGTGCAG", "binding signal": "61800 fluorescence intensity (a.u.)"}
{"sequence": "TTGGGAGGGAGAGTGGTAAAGGGTGCTGGGGCTTTGGCTGCGGAGTCACCTAGTGCAG", "binding signal": "4250 fluorescence intensity (a.u.)"}
{"sequence": "GGGCAGCGCTAACCCAAAGCTCCTGCGATTCCAAACCGACCGGAGTCACCTAGTGCAG", "binding signal": "64800 fluorescence intensity (a.u.)"}
{"sequence": "GGCCGCTGATCTACGTGGCGGCAGTTCGGTACAGGTGGTGCGGAGTCACCTAGTGCAG", "binding signal": "10500 fluorescence intensity (a.u.)"}
{"sequence": "TCGATCGACATGGTGAATTGGCGATCGGGTTGGCTCGGCTCGGAGTCACCTAGTGCAG", "binding signal": "3170 fluorescence intensity (a.u.)"}
{"sequence": "TGGATTTTGCACCGATCGCACCACGTCTCCGTCTGTTTGCCGGAGTCACCTAGTGCAG", "binding signal": "4240 fluorescence intensity (a.u.)"}
{"sequence": "CACGCCAACTAGGATGGATAGATGGGCCACATGTATTCCACGGAGTCACCTAGTGCAG", "binding signal": "3530 fluorescence intensity (a.u.)"}
{"sequence": "AAAGTTTTGCATGCCGCTGTCGAAGTCGGCTTCCGCGTAGCGGAGTCACCTAGTGCAG", "binding signal": "32300 fluorescence intensity (a.u.)"}
{"sequence": "CACGCCAACGCCCAAGCCCACCAACCCAAGTTGAGTCGTGCGGAGTCACCTAGTGCAG", "binding signal": "3360 fluorescence intensity (a.u.)"}
{"sequence": "GGAAGCGCCAGCCAGCGCTCGCCGTTGTCACCTGTCACACCGGAGTCACCTAGTGCAG", "binding signal": "3480 fluorescence intensity (a.u.)"}
{"sequence": "ACGGAGAAGTCCCGAGACCGGCGCCGCCAGGACCGCCACCCGGAGTCACCTAGTGCAG", "binding signal": "44400 fluorescence intensity (a.u.)"}
{"sequence": "ATTTAATAGTCCGGGAGGCATGCTTACGGACAAGGACGAACGGAGTCACCTAGTGCAG", "binding signal": "47100 fluorescence intensity (a.u.)"}
{"sequence": "AGCTTCATCTGCAATCCTCCGCTGATCTCTCCCTGTCCGGCGGAGTCACCTAGTGCAG", "binding signal": "3940 fluorescence intensity (a.u.)"}
{"sequence": "TTTCTGTGACGGCCCGCGTAGCTTCGGAGGAAGCGACCACCGGAGTCACCTAGTGCAG", "binding signal": "47700 fluorescence intensity (a.u.)"}
{"sequence": "CTGTAGCAAATTAGAAGCAAAAGTGTTAGTTCAAATTGTGCGGAGTCACCTAGTGCAG", "binding signal": "3320 fluorescence intensity (a.u.)"}
{"sequence": "CGTGAAAGTGCTTCGAAAGGTGTCAGCAGGTGCGCGGAGCCGGAGTCACCTAGTGCAG", "binding signal": "3530 fluorescence intensity (a.u.)"}
{"sequence": "CTCTTGACCAGCCGAGCGCACCGTCATCAGGCTACATCTCCGGAGTCACCTAGTGCAG", "binding signal": "5290 fluorescence intensity (a.u.)"}
{"sequence": "GGATGATGTGACTTAATAACAGAAGAGAGAAATAATATTACGGAGTCACCTAGTGCAG", "binding signal": "40600 fluorescence intensity (a.u.)"}
{"sequence": "GGGGTGAAAATGAATTAGATGCCACGTGCAGGTTCGCATGCGGAGTCACCTAGTGCAG", "binding signal": "10000 fluorescence intensity (a.u.)"}
{"sequence": "ATAAATACCGCGATAACCTCCTTAAATTCAAATAAATTTACGGAGTCACCTAGTGCAG", "binding signal": "54800 fluorescence intensity (a.u.)"}
{"sequence": "AATCGTGTCCATGGTCTCCACCTCACGGGAGATTCTCCGCCGGAGTCACCTAGTGCAG", "binding signal": "3830 fluorescence intensity (a.u.)"}
{"sequence": "GTACGTCGGAAGCAACGGCAGACATGACAGCATATGGCCTCGGAGTCACCTAGTGCAG", "binding signal": "15900 fluorescence intensity (a.u.)"}
